Ba/F3 V617F tox = reduce viability of Ba/F3 cells dependent on JAK2V617F | Ba/F3 EpoR-JAK2V617F viability, ATP luminescence | inhibition, % at 5.6 µM | hit rate 1.1% among 220,000 | AID 1446;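 active = inhibition above the campaign mean plus 3 SD over all tested compounds, cut at about 24% in these data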;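 note: cytokine-independent growth of Ba/F3 cells driven by EpoR plus mutant JAK2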
IEC-6 tox = counter-screen for KLF5 inhibitors: cytotoxicity in IEC-6 cells | IEC-6 cytotoxicity, luminescence viability | inhibition, % at 5 µM | hit rate 0.78% among 290,000 | AID 1825
aSyn 5UTR inh = MLPCN primary screen, SNCA 5' untranslated region. alpha-synuclein 5'UTR reporter, inhibitor activity. inhibition, % (tested at 7.5 µM). hit rate 0.82% among 300,000; in the data active = inhibition above about 60%;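 note: H4 neuroglioblastoma cells stably carrying SNCA 5'UTR luciferase fusion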
BaF3 parental = parental Ba/F3 viability inhibition as JAK2V617F counter-screen | CellTiter-Glo ATP luminescence | inhibition, % at 5.6 µM | hit rate 1.1% among 220,000;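 active = inhibition above a per-campaign cutoff, the mean inhibition of all tested compounds plus 3 SD, cut at about 27% in these data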
KLF5 inh = kruppel-like factor 5 inhibition; DLD-1 KLF5 promoter-luciferase reporter, luminescence; inhibition, % at 5 µM; hit rate 0.23% among 290,000;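 active = inhibition above a per-plate limit of that plate's mean compound inhibition plus 3 SD, cut at about 60% in these data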;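 note: higher means less KLF5 promoter-driven luciferase light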
APP transl inh = APP translation inhibition. SH-SY5Y APP 5'UTR-luciferase reporter, luminescence. inhibition, % at 2 µM. hit rate 0.82% among 190,000. AID 1285;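 active = inhibition above a set limit, derived from the sample mean plus 3 SD, cut at about 45% in these data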
IEC-6 cytotox cf = IEC-6 cytotoxicity, confirmation assay; IEC-6 rat intestinal epithelial viability, luminescence; shares compounds with IEC-6 tox; hit rate 63% among 1,900; inhibition, % at 5 µM; AID 1907
Large screens that a line does not name were inactive (follow-up assays come after a bar, where shown). Only some compounds are listed: those with a hit (about 2.1% of all), similar ones and a draw of the others. Cut-off read from the data, not from the text of the source, unless noted: active = inhibition above about 22%; inactive = the rest.

O=C(Nc1nc(-c2ccccn2)cs1)c1ccc(Br)s1	IEC-6 tox 30 | IEC-6 cytotox cf 70
COc1cc2c(cc1OC)-c1c(OC)c(OC)cc3ccnc(c13)C2=O	Ba/F3 V617F tox 47, IEC-6 tox 29, aSyn 5UTR inh 110, BaF3 parental 39 | IEC-6 cytotox cf 25
Cc1ccc(-c2csc(NC(=O)c3ccc(C)o3)n2)cc1	none
O=C(NNC(=O)c1cnccn1)c1ccc(Cl)c(Cl)c1	IEC-6 tox 37, aSyn 5UTR inh inconclusive (no result: Ba/F3 V617F tox, BaF3 parental, APP transl inh) | IEC-6 cytotox cf inactive
COc1ccc(OCc2cc(/C=N\NC(=O)c3ccccc3)ccc2OC)cc1	IEC-6 tox 33 (no result: Ba/F3 V617F tox, BaF3 parental, APP transl inh) | IEC-6 cytotox cf inactive
CCc1nc2ccccc2c(C(=O)OCC(=O)C(C)(C)C)c1C	IEC-6 tox 24 | IEC-6 cytotox cf inactive
CCOC(=O)c1ccc(-c2c(-c3cc(OC)c(OC)c(OC)c3)noc2C)cc1F	IEC-6 tox 76, aSyn 5UTR inh inconclusive (no result: Ba/F3 V617F tox, BaF3 parental, APP transl inh) | IEC-6 cytotox cf 57
O=C(NCC1OCCc2ccccc21)c1cc(COc2c(F)cccc2F)on1 (stereo unspecified)	Ba/F3 V617F tox 98, IEC-6 tox 82, BaF3 parental 103 | IEC-6 cytotox cf inactive
CC(C)(C)NC(=O)COC(=O)c1ccccc1Nc1ccc(SC(F)F)cc1	IEC-6 tox 38 | IEC-6 cytotox cf 31
COc1ccc(/C=N\NC(=O)c2ccccc2F)cc1COc1ccc(F)cc1F	IEC-6 tox 80 (no result: Ba/F3 V617F tox, BaF3 parental, APP transl inh) | IEC-6 cytotox cf 62
C/C(=N\NC(=O)c1cc2ccccc2cc1O)c1cc2ccccc2o1	none (no result: APP transl inh)
COC(=O)c1sc(C(C)(C)C)cc1CSc1ccccc1	none (no result: APP transl inh)
CCOC(=O)C1(C)NC(c2ccco2)C2C(=O)N(c3ccc(C)cc3)C(=O)C21 (stereo unspecified)	none
O=C(Nc1cccc2ccccc12)NC(Cc1ccccc1)C(=O)O (stereo unspecified)	none (no result: Ba/F3 V617F tox, BaF3 parental, APP transl inh)
CC1(C)CNC(=O)CC(C)(C)N1	none
CCCOc1ccc(C(=O)C(c2ccccc2)N2CCOCC2)cc1 (stereo unspecified)	none
O=C(Nc1ccccc1)Nc1cc([N+](=O)[O-])ccc1F	none
Cc1ccc(N=Cc2c(C)[nH]n(-c3nc4ccccc4[nH]3)c2=O)cc1	Ba/F3 V617F tox 26, IEC-6 tox 35, BaF3 parental 39 | IEC-6 cytotox cf 53
COc1ccc(C(=O)N/N=C\c2ccc(OC)c(COc3ccccc3Br)c2)c(OC)c1	IEC-6 tox 22 (no result: Ba/F3 V617F tox, BaF3 parental, APP transl inh) | IEC-6 cytotox cf inactive
Cn1c(=O)c2[nH]c(CNCc3ccccc3Cl)nc2n(C)c1=O	none
CCC(C)C(NC(=O)C1CCC(C)CC1)C(=O)Nc1ccc(OC)cc1 (stereo unspecified)	none (no result: Ba/F3 V617F tox, BaF3 parental, APP transl inh)
COc1ccc(C(=O)NCc2nnc(SCC(=O)Nc3nc4ccccc4s3)o2)cc1	IEC-6 tox 64 | IEC-6 cytotox cf inactive
Nn1cnnc1N/N=C/c1ccc(Cl)c([N+](=O)[O-])c1	IEC-6 tox 52 | IEC-6 cytotox cf inactive
CCc1ccccc1Nc1ncnc2ccccc12	none (no result: Ba/F3 V617F tox, BaF3 parental, APP transl inh)
O=C(COC(=O)C1=COCCO1)Nc1ccc(OC(F)F)cc1	none
CCCN1CNC(=S)N(c2ccc(C(=O)OCC)cc2)C1	none
C=CCn1c(O)c(N=NC(=S)Nc2ccccc2F)c2cc(S(=O)(=O)N3CCOCC3)ccc21	IEC-6 tox 30, aSyn 5UTR inh 78 | IEC-6 cytotox cf inactive
N#C/C(=N/Nc1ccc(OC(F)(F)F)cc1)C(N)=S	Ba/F3 V617F tox 50, IEC-6 tox 28, BaF3 parental 68 (no result: APP transl inh) | IEC-6 cytotox cf 35
COc1ccc(/C=C2\COc3ccccc3C2=O)c(OC)c1	IEC-6 tox 26 (no result: Ba/F3 V617F tox, BaF3 parental, APP transl inh) | IEC-6 cytotox cf inactive
CCC(C)NC(=S)N1CCN(C)CC1 (stereo unspecified)	none
Cc1oc(C(C)(C)C)cc1C(=O)N1CCN(C(c2ccccc2)c2ccccc2)CC1	none (no result: APP transl inh)
CCCc1nnc(NC(=O)CCC(=O)N2CCN(S(=O)(=O)c3ccc(C)cc3)CC2)s1	none (no result: APP transl inh)
Cc1nc2ccc(C(=O)N3c4ccccc4CC3C)cc2s1 (stereo unspecified)	IEC-6 tox 25 | IEC-6 cytotox cf 34
COc1cc(C(=O)NNC(=O)C2CC=CCC2C(=O)O)cc(OC)c1OC (stereo unspecified)	Ba/F3 V617F tox 60, IEC-6 tox 70, BaF3 parental 44, APP transl inh 65 | IEC-6 cytotox cf inactive
S=C(Nc1ccccc1)Nc1nccs1	IEC-6 tox 42 (no result: APP transl inh) | IEC-6 cytotox cf inactive
O=C1/C(=C/c2cccnc2)CC/C1=C\c1cccnc1	none
Cc1ccc2nsnc2c1NC(=O)c1ccc([N+](=O)[O-])o1	IEC-6 tox 96 (no result: Ba/F3 V617F tox, BaF3 parental, APP transl inh) | IEC-6 cytotox cf 28
CCC1CCCCN1C(=O)c1cc(COc2ccc3ncccc3c2)on1 (stereo unspecified)	Ba/F3 V617F tox 68, IEC-6 tox 23, BaF3 parental 68 | IEC-6 cytotox cf inactive
COc1ccc(N(CC(=O)Nc2ccccc2OC)S(=O)(=O)c2ccc(NC(C)=O)cc2)cc1	IEC-6 tox 38 (no result: Ba/F3 V617F tox, BaF3 parental, APP transl inh) | IEC-6 cytotox cf 32
O=C(Nc1nc2c(F)cccc2s1)c1ccc([N+](=O)[O-])o1	IEC-6 tox 40 (no result: Ba/F3 V617F tox, BaF3 parental, APP transl inh) | IEC-6 cytotox cf inactive
Cc1sc(NC(=S)NC(=O)c2ccco2)c(C(N)=O)c1C	none
Cc1c(C)n2c(SCC(=O)N3CCCCC3)nnc2[nH]c1=O	none (no result: Ba/F3 V617F tox, IEC-6 tox, BaF3 parental, KLF5 inh, APP transl inh)
Nc1cc2nn(-c3ccccc3)nc2cc1Cl	IEC-6 tox 102 | IEC-6 cytotox cf 46
Cc1ccc2c(CC(=O)NC3CCS(=O)(=O)C3)coc2c1C (stereo unspecified)	none (no result: Ba/F3 V617F tox, BaF3 parental, APP transl inh)
O=C(CCn1nc(-c2ccccc2)c2ccccc2c1=O)NN1CCOCC1	none
O=C(CCn1c(=O)oc2ccccc21)N1CCN(c2ccccc2Cl)CC1	IEC-6 tox 23 | IEC-6 cytotox cf 40
Cc1c(Nc2cc(Cl)c3nonc3c2[N+](=O)[O-])c(=O)n(-c2ccccc2)n1C	Ba/F3 V617F tox 95, IEC-6 tox 96, BaF3 parental 103, APP transl inh 95 (no result: aSyn 5UTR inh) | IEC-6 cytotox cf inactive
Cc1noc(C)c1COc1cccc(C(=O)OCC(=O)N2CC(=O)Nc3ccccc32)c1	IEC-6 tox 79, aSyn 5UTR inh 65, APP transl inh 93 | IEC-6 cytotox cf 43
CN(CC(=O)Nc1c(Cl)cccc1Cl)C(=O)c1cccc(-n2cccc2)c1	none (no result: Ba/F3 V617F tox, IEC-6 tox, BaF3 parental, KLF5 inh, APP transl inh)
Cc1nnc(N/N=C/c2cc([N+](=O)[O-])c(N3CCC(C)CC3)cc2N2CCC(C)CC2)n1N	IEC-6 tox 103 | IEC-6 cytotox cf inactive
O=S(=O)(c1ccc2ccccc2c1)N1CCc2ccccc21	none (no result: Ba/F3 V617F tox, BaF3 parental, APP transl inh)
COCC(=O)N1CCC(Oc2ccc(C(=O)NC(C)c3nc(C)sc3C)cc2)CC1 (stereo unspecified)	none (no result: Ba/F3 V617F tox, BaF3 parental, APP transl inh)
COc1ccc(-c2c(-c3cc(OC)c(OC)c(OC)c3)noc2C)cn1	IEC-6 tox 80, aSyn 5UTR inh 76 (no result: Ba/F3 V617F tox, BaF3 parental, APP transl inh) | IEC-6 cytotox cf 54
O=C(COc1cccc2cccnc12)N1CCc2ccccc21	none
COc1ccccc1-c1cc(C(=O)NC2CCN(C)CC2)c2ccc(Cl)c(C)c2n1	IEC-6 tox 30, aSyn 5UTR inh 101 (no result: Ba/F3 V617F tox, BaF3 parental, APP transl inh) | IEC-6 cytotox cf inactive
NCCCC[C@H](NC(=O)C1CCNCC1)c1nnc(CN)o1	none

Assay outcomes from PubChem BioAssay.
